From PubChem BioAssay (NCATS) come the findings set out here.

The nature of experiment [1]: Cell Viability - MRC5 (AID 434; calls by dose curve;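 note: potency is the fitted concentration of half-maximal effect; potency reflects cytotoxicity seen as loss of intracellular ATP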). As to conditions: MRC5 lung fibroblast viability, qHTS. The gist of the method: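 MRC5 normal human lung fibroblasts, 1500 cells/well, exposed to compound for 40 hr at 37 C. Cellular ATP was read by CellTiter-Glo luminescence; data normalized to DMSO and 100 uM tamoxifen, with AC50 from Hill fits.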
Background: qHTS replaces the single test concentration by a dilution series.

Experiment [2] is described as follows: Cell Viability - HUV-EC-C (AID 542). Note: nearly all actives have a fitted effect of over 35% in size. Note: potency is the fitted concentration of half-maximal effect. To be noted: HUV-EC-C endothelial cell viability, qHTS; series mostly up to 92.2 µM. The gist of the method: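 qHTS cytotoxicity: HUV-EC-C, 1000 cells/well, 5 hr settle, compound 40 hr 37 °C, CellTiter-Glo, luminescence. AC50 via Hill equation.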
Experiment [3] can be described thus: Cellular Toxicity (caspase-3) HepG2 (AID 654).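 Note: cells exposed to compound for 16 hours before reading; 0% = DMSO alone and 100% = caspase signal from 100 µM tamoxifen.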 To be noted: HepG2 caspase-3 activation, luminescence; series mostly up to 92.2 µM. The gist of the method: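 Cells plated 5 hr at 37 °C, compound added, incubated 16 hr at 37 °C. Caspase-Glo 3/7 reagent followed, 20 min at room temperature, then luminescence read. Activation scored as signal increase; AC50 from Hill fit.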

The nature of experiment [4]: Cellular Toxicity (caspase-3) HUV-EC-C (AID 656). To be noted: HUV-EC-C cells, caspase-3 activation (apoptosis); series mostly up to 92.2 µM. The gist of the method:
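Luminescent caspase-3/7 activation (aminoluciferin substrate cleavage) in HUV-EC-C cells after 16 hr compound exposure, 37°C. Signal normalized to DMSO basal and 100 uM tamoxifen as 100%; AC50 from concentration-response fitted with the Hill equation.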

The nature of experiment [5]: Cellular Toxicity (caspase-3) SHSY5Y (AID 657). To be noted: SH-SY5Y caspase-3 activation; series mostly up to 91.7 µM. The procedure, abridged: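 Luminescent caspase-3/7 readout (aminoluciferin release) in SH-SY5Y cells after 16 h compound exposure in complete medium. Activity scaled between DMSO basal and 10 uM staurosporine as 100%; concentration-response fitted to Hill equation for AC50.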

Experiment [6] can be described thus: Cellular Toxicity (caspase-3) Mesangial (AID 660).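 Note: combined caspase 3 and 7 activity read by Caspase-Glo luminescence.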 As to conditions: mesangial cells, normalized: DMSO 0%, 100 µM tamoxifen 100%; series mostly up to 91.7 µM. The gist of the method:
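Mesangial cells, 1000/well, 5 h settle at 37 °C; compound 16 h, 37 °C; Caspase-Glo 3/7 reagent 20 min RT; luminescence. Norm.: DMSO = 0%, tamoxifen 100 uM = 100%. AC50, Hill fit.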

The nature of experiment [7]: Cellular Toxicity (caspase-3) SK-N-SH (AID 661). To be noted: SK-N-SH caspase-3 activation, qHTS, DMSO as zero, staurosporine as full; series mostly up to 91.7 µM. The gist of the method:
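Human neuroblastoma SK-N-SH, 1500 cells/well, 5 hr pre-incubation, then compound 16 hr, 37 °C. Caspase-Glo 3/7 reagent, 1 hr RT, luminescence. Norm. to DMSO/10 uM staurosporine; Hill-fit AC50.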

The nature of experiment [8]: Cellular Toxicity (caspase-3) H-4-II-E (AID 663). As to conditions: H-4-II-E rat hepatoma; Potency: caspase-3 activation; series mostly up to 92.2 µM. The procedure, abridged:
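Rat hepatoma H-4-II-E cells (1500/well) plated 5 hr, then exposed to compound titrations for 16 hr at 37 °C. Caspase-Glo 3/7 luminescence read after 20 min at RT; data normalized to DMSO and 100 uM tamoxifen, AC50 from Hill fits.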

The nature of experiment [9]: Cellular Toxicity (caspase-3) N2a (AID 665).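 Note: compound exposure lasted 16 h at 37 °C before readout.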 As to conditions: N2a cells, luminescence, normalized: DMSO 0%, 10 µM staurosporine 100%; series mostly up to 92.2 µM. The procedure, abridged: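 N2a cells, 1500/well, 5 h settle at 37 °C; cpd 16 h, 37 °C; Caspase-Glo 3/7, 1 h RT; luminescence. Norm: DMSO = 0, 10 uM staurosporine = 100%. AC50, Hill fit.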
Experiment [10] can be described thus: Cellular Toxicity (caspase-3) Renal Proximal Tubule (AID 667).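 Note: cells exposed to compound for 16 hours at 37 °C before detection.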 To be noted: renal proximal tubule cells, primary cells freshly taken from rat; Potency: caspase-3 activation; series mostly up to 91.7 µM. The procedure, abridged: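 Luminescent caspase 3/7 signal from peptide-aminoluciferin cleavage measures apoptosis in freshly isolated rat kidney proximal tubule cells after 16 h compound exposure. Concentration-response data are normalized to DMSO and 10 uM staurosporine, and AC50 values come from Hill equation fits.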

The nature of experiment [11]: MultiTox-Fluor Cytotoxicity Assay - LYMP1-001 - Dead Cells (AID 946).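 Note: 0% = DMSO and 100% = tetraoctylammonium bromide.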 As to conditions: LYMP1-001 lymphoblastoid cells, dead-cell protease fluorescence; series mostly up to 92.2 µM. The procedure, abridged: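 In this qHTS, 15 uM tetraoctylammonium bromide defined 100% and DMSO defined basal activity. Lymphoblastoid cells (LYMP1-001, 2500 per well) received compound for 16 hr at 37 C before a fluorogenic dead-cell substrate readout at 485/520 nm.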

A short description of experiment [12]: MultiTox-Fluor Cytotoxicity Assay - LYMP1-003 - Dead Cells (AID 961).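 Note: 0% = DMSO and 100% = tetraoctylammonium bromide; nearly all actives have a fitted effect of over 70% in size.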 As to conditions: LYMP1-003 lymphoblastoid cells, dead-cell protease fluorescence; series mostly up to 92.2 µM. The procedure, abridged:
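Acute toxicity is scored as increased dead-cell protease activity in human lymphoblastoid LYMP1-003 cells after 16 h compound exposure in complete culture medium. Activity is normalized to DMSO basal and 15 uM tetraoctylammonium bromide as full response.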

A short description of experiment [13]: MultiTox-Fluor Cytotoxicity Assay - LYMP1-003 - Live Cells (AID 962).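 Note: 0% = DMSO only and full loss = 92 µM tetraoctylammonium bromide; cytotoxic hits lower the live-cell protease signal.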 As to conditions: LYMP1-003 lymphoblastoid cells, MultiTox-Fluor live-cell protease fluorescence; series mostly up to 92.2 µM. The procedure, abridged: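 qHTS, 1536-well; 2500 cells/well LYMP1-003; 5 hr 37 C settle; cpd 16 hr 37 C; MultiTox-Fluor reagent 60 min RT; live-cell protease fluor. 405/510; Hill-fit AC50; tetraoctylammonium bromide pos. ctrl.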

A short description of experiment [14]: Cell Viability - LYMP1-003 - Assay at 24 hr (AID 963).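 Note: plate controls were DMSO only for no effect and tetraoctylammonium bromide positive control for full effect.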 As to conditions: LYMP1-003 lymphoblastoid cell viability; series mostly up to 92.2 µM. The procedure, abridged:
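Cells seeded at 2500/well, 5 hr at 37 C; compounds added; 24 hr at 37 C; CellTiter-Glo added, 30 min room temperature; luminescence read. Decrease in ATP taken as cytotoxicity, AC50 from Hill modelling.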

Experiment [15] in a line: Cell Viability - LYMP1-002 - Assay at 24 hr (AID 993). Note: % is set by controls: 0 for no effect and ±100 for the full control effect. As to conditions: LYMP1-002 lymphoblastoid cells viability; series mostly up to 92.2 µM. The gist of the method: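 Cells plated 2500/well, 5 hr 37 C; compounds added, 24 hr 37 C; CellTiter-Glo added, 30 min RT; luminescence read. Tetraoctylammonium bromide positive control. Hill-equation AC50.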
A short description of experiment [16]: qHTS Assay for Identification of Small Molecule Inducers of Hypoxia Response (AID 2120; active = well fitted curve in the direction sought with a large enough effect in the signal ratio, with a control signal flat, not every such curve was filed as active; the % refers to the signal ratio; note: 0% is about no effect). As to conditions: hypoxia response reporter cells, beta-lactamase ratio readout; series mostly up to 104 µM. The gist of the method: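 ME-180 HRE-bla cells plated in Opti-MEM/0.5% dialyzed FBS, rested 4-5 h, then dosed with compound titrations by pin tool. After 17 h at 37 degrees C, CCF4 dye loaded 2.5 h at RT; 460/530 nm ratio gave %Activity and AC50.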

Experiment [17] concerns the target Peroxisome proliferator-activated receptor alpha (Homo sapiens) (UniProt Q07869). The experiment can be described thus: qHTS assay for small molecule agonists of the peroxisome proliferator-activated receptor alpha (PPARalpha) signaling pathway (AID 651778). For max response: % of control where 0% means no effect. Note: potency is the fitted concentration of half-maximal effect. As to conditions: PathHunter PPARalpha complementation, chemiluminescence, 6 h; max response: hits give high values. The gist of the method:
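Enzyme-fragment complementation assay in which ligand-bound PPARalpha translocates and forms an active enzyme that generates chemiluminescence. Cells were plated overnight, exposed to compound for 6 hr at 37 C, and then given detection reagent for 60 min at room temperature.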

Experiment [18] is described as follows: qHTS assay for small molecule agonists of the antioxidant response element (ARE) signaling pathway measured by Nrf2-dependant transcriptional activity - cell viability counter screen (AID 720653; active = well fitted curve in the direction sought with a large enough effect in the repeat runs; an effect the other way counts as inactive or inconclusive; note: % is set by controls: 0 for no effect and ±100 for the full control effect). As to conditions: ARE-bla HepG2 viability, CellTiter-Glo ATP luminescence, 16 h; max response: hits give low values. The procedure, abridged:
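ARE-bla HepG2 cells treated with compounds for 16 h at 37C; this counter screen measures viability as intracellular ATP by CellTiter-Glo luminescence after 30 min at room temperature.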

Experiment [19] in a line: qHTS assay for cell viability of the p53RE-bla HCT-116 cell line (AID 743292). Note: % is set by controls: 0 for no effect and ±100 for the full control effect; nearly all actives have a fitted effect of over 55% in size. As to conditions: p53RE-bla HCT-116 viability, ATP luminescence, 16 h; series mostly up to 95 µM. The procedure, abridged: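 Compound-exposed HCT-116 (p53RE-bla) cells, 4,000 per well, were kept 16 h at 37 C following a 5 h preincubation. Cell number was estimated from total ATP by CellTiter-Glo luminescence read after 30 min at room temperature.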

Experiment [20] is described as follows: Cellular Toxicity (caspase-3) NIH 3T3 (AID 666).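 Note: 0% = DMSO basal and 100% = 100 µM tamoxifen stimulation.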 As to conditions: NIH 3T3 caspase-3 activation, apoptosis/toxicity, 0% DMSO, 100% is 100 µM tamoxifen; series mostly up to 92.2 µM. The procedure, abridged: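 Luminescence from aminoluciferin released by caspase-3/7 cleavage of a peptide substrate served as read-out. Mouse fibroblast NIH 3T3 cells were exposed to compounds over a concentration range for 16 hours, and AC50 values came from standard Hill modelling.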

Each structure is given as a SMILES string. “And” between values parts separate entries of the source, which are not always exact repeats. Identical values can stand only once. Unmarked numbers belong to inactive results. Inconclusive results are not listed. The source made the active and inactive calls. Unless noted, calls come from the whole dose curve; as a rule, active = well fitted curve in the direction sought with a large enough effect; inconclusive = small, poorly fitted or top-dose-only effect, or another doubt; inactive = no such curve, though single readings can be large; an effect the other way counts as inactive or inconclusive.

Peroxisome proliferator-activated receptor alpha (Homo sapiens), sequence (Q07869 whole entry, looked up, the tested form may be a part): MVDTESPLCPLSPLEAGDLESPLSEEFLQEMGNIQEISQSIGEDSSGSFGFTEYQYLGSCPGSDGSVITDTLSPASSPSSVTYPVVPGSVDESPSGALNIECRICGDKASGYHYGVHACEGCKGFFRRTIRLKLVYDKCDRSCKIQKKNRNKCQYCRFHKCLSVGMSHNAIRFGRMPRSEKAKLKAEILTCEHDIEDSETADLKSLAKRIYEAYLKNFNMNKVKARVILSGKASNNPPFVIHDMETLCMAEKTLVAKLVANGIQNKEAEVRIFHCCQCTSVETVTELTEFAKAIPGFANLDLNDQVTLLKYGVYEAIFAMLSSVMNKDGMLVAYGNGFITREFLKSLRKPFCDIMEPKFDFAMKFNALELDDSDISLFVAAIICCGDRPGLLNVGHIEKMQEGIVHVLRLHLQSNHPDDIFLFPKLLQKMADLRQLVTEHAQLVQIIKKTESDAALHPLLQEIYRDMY

`Nc1ccc2c(c1)C(=O)c1ccccc1C2=O`: the Potency in experiment [1] is over 92 µM; in experiment [2] it was 31.6 µM (active). For the same compound, the Potency result in experiment [3], in experiment [4], in experiment [5], in experiment [8], in [10] and in experiment [11] was “inactive” throughout. In addition, the Potency result in experiment [12], in experiment [13], in experiment [14], in [15], in experiment [16] and in experiment [19] was “inactive” each time. Besides, the compound was classed as inactive in experiment [6], in experiment [7] and in experiment [9]. Moreover, the max response in [17] is -6.61% and 0.0151%; in experiment [18], -14.7% and -7.62%.

Regarding `CCCCOC(=O)COc1ccc(Cl)cc1Cl`, the Potency in experiment [1] is over 92 µM. In addition, the Potency entry in experiment [2], in experiment [3], in experiment [4], in [5], in experiment [8] and in experiment [10] was “inactive” throughout. The Potency entry in experiment [11], in [12], in [13], in experiment [14], in experiment [15] and in experiment [16] was “inactive” each time. The Potency entry in [19] is “inactive”. The call in experiment [6], in [7], in experiment [9] and in experiment [20] was inactive. Also, the max response was 7.72% and -1.16% in experiment [17]; -6.14% and -13.6% in experiment [18].

On to `CCc1ccc(C(c2ccc(CC)cc2)C(Cl)Cl)cc1`, for which the Potency in [1] was over 92 µM. The Potency result in [2], in experiment [3], in experiment [4], in experiment [5], in [8] and in experiment [10] was “inactive” each time. Further, the Potency entry in experiment [11], in experiment [12], in experiment [13], in experiment [14], in experiment [15] and in experiment [16] was “inactive” throughout. Further, the Potency entry in [19] is “inactive”. Further, the outcome in experiment [6], in experiment [7], in experiment [9] and in [20] was inactive. The max response in experiment [17] was -1.02%; in experiment [18] it was -5.77%.

In the case of `CCCCCCCC/C=C\CCCCCCCC(=O)N(CCO)CCO`, the Potency was over 92 µM in experiment [1] and 39.8 µM (active) in experiment [2]. Also, the Potency entry in experiment [3], in [4], in [5], in [10], in experiment [11] and in experiment [12] was “inactive” in each case. Further, the Potency result in experiment [13], in [14], in [15], in [16] and in [19] was “inactive” in each case. Besides, the call in experiment [6], in [7], in experiment [9] and in experiment [20] was inactive. The max response was 28.4% in experiment [17] and -24.9% in experiment [18].

With `Cc1ccccc1OCC1CO1` (stereo not drawn), the Potency in [1] is over 92 µM. In addition, the Potency entry in experiment [2], in [3], in experiment [4], in experiment [5], in experiment [8] and in experiment [10] was “inactive” in each case. In addition, the Potency result in [11], in experiment [12], in experiment [13], in experiment [14], in experiment [15] and in experiment [16] was “inactive” each time. Moreover, the Potency entry in [19] was “inactive”. The outcome in [6], in experiment [7], in experiment [9] and in [20] was inactive. The max response in [17] was -1.41%; in [18], 0.854%.

For the compound `CCCCCCCCOc1ccc(C(=O)O)cc1`, the Potency in [1] was over 92 µM; in experiment [17], 7.08 µM (active). The Potency entry in experiment [2], in experiment [3], in experiment [4], in [5], in [8] and in experiment [10] was “inactive” in each case. Also, the Potency entry in [11], in [12], in experiment [13], in [14], in experiment [15] and in [16] was “inactive” throughout. Moreover, the Potency entry in experiment [19] was “inactive”. In addition, the result in [6], in experiment [7], in experiment [9] and in experiment [20] was inactive. The max response in [18] was -6.08%.
